In PubChem BioAssay (NCATS) one finds Potency data, which are given here for 29 compounds.

Experiment in all cases: qHTS profiling for inhibitors of Plasmodium falciparum proliferation (AID 504749); further: nearly all actives have a fitted effect of over 60% in size
Common to all, as to settings: P. falciparum in erythrocytes, SYBR Green DNA, 72 h; series mostly up to 28.7 µM

Test [1] concerns CP185. The method, boiled down:
(§1)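 Infected RBCs, 0.3% parasitemia/2.5% Hct final; cpd 72 h, 37 C, 5% CO2; lysis buffer with saponin/triton/SYBR Green I, o/n RT dark; FI 485/535; norm. to artemisinin (0.29 uM) and DMSO.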

Test [2] has as its system CP191. The essentials: as §1
The subject of test [3] is CP192. The method, boiled down:
as §1

Test [4] relates to CP194. The essentials:
as §1

In test [5] the test system is CP201. The method, boiled down: as §1
For test [6], the system named is CP211. The essentials: as §1
For test [7], the system named is CP215. The essentials: as §1
The subject of test [8] is CP217. The method, boiled down:
as §1

The subject of test [9] is CP237. The method, boiled down:
as §1

Test [10] deals with CP203. The method, boiled down: as §1

Inconclusive results are not listed. The source made the active and inactive calls. The call rests on the fitted dose curve; in most records, active means well fitted inhibition curve with a large enough effect; inconclusive means small, poorly fitted or top-dose-only effect; inactive means flat fitted curve, though single readings scatter.
Potency means the concentration at half of the fitted maximal effect.

Turning to `COc1cc2[nH]c(=O)[nH]c(=O)c2cc1OC`, the Potency entry in test [1], in [2], in [3], in test [4], in test [5] and in test [6] was “inactive” in each case. In addition, the Potency result in test [7], in test [8] and in [9] was “inactive” each time.
For `O=S(=O)(O)c1cc(I)c(O)c2ncccc12`, the Potency entry in [1], in test [2], in test [3], in [4], in test [5] and in [6] was “inactive” each time. The Potency entry in [7], in [8] and in test [9] was “inactive” throughout.
For `CC(C)(C)NCC(O)COc1ccc(NC(=O)NC2CCCCC2)cc1` (stereo not drawn), the Potency entry in [1], in [2], in test [3], in test [4], in [5] and in [6] was “inactive” in each case. In addition, the Potency result in [7], in test [8] and in test [9] was “inactive” each time.
Regarding `CCCn1cnc2c1c(=O)n(CCCCC(C)=O)c(=O)n2C`, the Potency result in [1], in test [2], in test [3], in [4], in test [5] and in [6] was “inactive” each time. For the same compound, the Potency entry in [7], in test [8] and in test [9] was “inactive” throughout.
As to `CCOc1ccc2ccccc2c1C(=O)N[C@@H]1C(=O)N2[C@@H]1SC(C)(C)[C@@H]2C(=O)O`, the Potency result in test [1], in [2], in [3], in [4], in test [5] and in [6] was “inactive” each time. The Potency result in [7], in [8] and in [9] was “inactive” in each case.
For the compound `COc1cc(C)c(Cc2cnc(N)nc2N)cc1OC`, the Potency entry in [1], in [2], in test [3], in test [4], in [5] and in test [6] was “inactive” each time. The Potency result in [7], in [8] and in test [9] was “inactive” in each case.
On to `O=C1c2c(O)cccc2Cc2cccc(O)c21`, for which the Potency result in test [1], in test [2], in test [3], in [4], in [5] and in test [6] was “inactive” each time. Moreover, the Potency result in [7], in test [8] and in test [9] was “inactive” in each case.
Turning to `Nc1nc2c(ncn2CCC(CO)CO)c(=O)[nH]1`, the Potency entry in test [1], in [2], in test [3], in [4], in test [5] and in test [6] was “inactive” in each case. Besides, the Potency result in test [7], in test [8] and in [9] was “inactive” in each case.
Regarding `COc1cc(C(=O)N2CCOCC2)cc(OC)c1OC`, the Potency entry in test [1], in [2], in test [3], in [4], in test [5] and in test [6] was “inactive” in each case. For the same compound, the Potency entry in test [7], in test [8] and in [9] was “inactive” in each case.
With `[O-][n+]1cccc(CO)c1`, the Potency entry in test [1], in [2], in [3], in [4], in [5] and in [6] was “inactive” throughout. Also, the Potency entry in test [7], in [8] and in test [9] was “inactive” throughout.
On to `O=c1[nH]c(=O)c2[nH]c(=O)[nH]c2[nH]1`, for which the Potency entry in [1], in test [2], in test [3], in test [4], in test [5] and in test [6] was “inactive” each time. In addition, the Potency result in test [7], in test [8] and in test [9] was “inactive” in each case.
In the case of `CCCCCCCCCCCCOS(=O)(=O)O`, the Potency result in test [1], in test [2], in [3], in test [4], in test [5] and in [6] was “inactive” in each case. For the same compound, the Potency result in [7], in [8] and in test [9] was “inactive” in each case.
For `NC(=O)NC(=O)Cc1ccccc1`, the Potency result in test [1], in test [2], in [3], in test [4], in [5] and in [6] was “inactive” in each case. In addition, the Potency entry in test [7], in [8] and in test [9] was “inactive” throughout.
On to `CCCCc1ncc(/C=C(\Cc2cccs2)C(=O)O)n1Cc1ccc(C(=O)O)cc1`, for which the Potency result in test [1], in test [2], in test [3], in test [4], in test [5] and in [6] was “inactive” throughout. Besides, the Potency entry in test [7], in [8] and in [9] was “inactive” throughout.
With `Cc1cccc(C)c1NC(=O)CN(CC(=O)O)CC(=O)O`, the Potency result in [1], in test [2], in [3], in [4], in test [5] and in [6] was “inactive” throughout. In addition, the Potency result in test [7], in [8] and in test [9] was “inactive” throughout.
In the case of `CC(=O)NC(Cc1ccccc1)C(=O)O` (stereo not drawn), the Potency entry in test [1], in test [2], in test [3], in [4], in test [5] and in [6] was “inactive” in each case. Moreover, the Potency entry in test [7], in test [8] and in [9] was “inactive” in each case.
Regarding `CC1=C(CC(=O)O)c2cc(F)ccc2/C1=C\c1ccc(S(C)=O)cc1` (stereo not drawn), the Potency entry in test [1], in test [2], in [3], in [4], in [5] and in [6] was “inactive” each time. Besides, the Potency result in [7], in test [8] and in test [9] was “inactive” throughout.
In the case of `Cn1c(=O)c2c(ncn2CC2OCCO2)n(C)c1=O`, the Potency entry in [1], in [2], in test [3], in test [4], in test [5] and in test [6] was “inactive” each time. Besides, the Potency result in [7], in test [8] and in test [9] was “inactive” in each case.
As for `Nc1ncnc2c1ncn2[C@@H]1O[C@H](CO)[C@@H](O)[C@H]1O`, the Potency entry in test [1], in test [2], in [3], in test [4], in test [5] and in test [6] was “inactive” in each case. The Potency entry in [7], in [8] and in test [9] was “inactive” throughout.
Consider `O=C1NC(=O)[C@@]2(CCOc3ccc(F)cc32)N1`, for which the Potency entry in test [1], in test [2], in test [3], in [4], in test [5] and in test [6] was “inactive” in each case. The Potency entry in test [7], in [8] and in test [9] was “inactive” in each case.
Turning to `CC(=O)Nc1ccc(/C=N/NC(N)=S)cc1`, the Potency result in test [1], in test [2], in [3], in test [4], in [5] and in [6] was “inactive” in each case. Further, the Potency entry in test [7], in test [8] and in test [9] was “inactive” in each case.
In the case of `Nc1ccc(S(=O)(=O)Nc2ccc(Cl)nn2)cc1`, the Potency in test [2] is 1120 nM (active). Also, the Potency result in test [3], in [4], in [5], in [6], in [7] and in [9] was “inactive” each time.
Consider `C[C@]12C[C@H](O)[C@H]3[C@@H](CCC4=CC(=O)CC[C@@]43C)[C@@H]1CC[C@@H]2C(=O)CO`, for which the Potency result in test [3], in [4], in test [5], in test [10], in [6] and in [7] was “inactive” throughout. Further, the Potency result in [9] is “inactive”.
`CCCCN1CCCC[C@H]1C(=O)Nc1c(C)cccc1C`: the Potency entry in test [1], in test [2], in test [3], in [5], in test [6] and in [7] was “inactive” throughout. The Potency entry in test [8] is “inactive”. For the same compound, the Potency in [9] was 8910 nM (active).
As for `CC(CN1c2ccccc2Sc2ccccc21)N(C)C` (stereo not drawn), the Potency entry in test [1], in [2], in test [3], in test [4], in test [5] and in test [6] was “inactive” in each case. Moreover, the Potency result in test [8] is “inactive”.
As for `CNC(=O)Oc1ccc2c(c1)[C@]1(C)CCN(C)[C@@H]1N2C`, the Potency was 1580 nM (active) in [1], 2240 nM (active) in [2] and 4470 nM (active) in test [9].
Take `[Cl][In]([Cl])[Cl]`: the Potency entry in test [1], in [3], in [4], in [5] and in test [6] was “inactive” throughout.
In the case of `CSc1ccc2c(c1)C(N1CCN(C)CC1)Cc1ccccc1S2` (stereo not drawn), the Potency entry in test [3] and in [5] was “inactive” in each case.
For the compound `COc1ccc2[nH]c(S(=O)Cc3ncc(C)c(OC)c3C)nc2n1` (stereo not drawn), the Potency entry in test [3], in [4], in test [5], in test [6] and in test [7] was “inactive” each time.
